Test results published in the supplement of paper PMC11732987, “Enantioselective OTUD7B fragment discovery through chemoproteomics screening and high-throughput optimisation” (Communications Chemistry, 2025).

Legend:
Assay in all cases: log2 ratio of Biotin-Ahx-Ub-VS probe labelling (fragment/DMSO); higher = less target engagement (more negative = stronger competition), active = hit call of the paper (q ≤ 0.05, log2 ratio ≤ -1)
Conditions in all cases: compound concentration: 200 uM; treatment time: 3 h
USP34 = USP34 (UniProt Q70CQ2)
Chain of USP34 (Q70CQ2 whole entry, the tested form may be a part): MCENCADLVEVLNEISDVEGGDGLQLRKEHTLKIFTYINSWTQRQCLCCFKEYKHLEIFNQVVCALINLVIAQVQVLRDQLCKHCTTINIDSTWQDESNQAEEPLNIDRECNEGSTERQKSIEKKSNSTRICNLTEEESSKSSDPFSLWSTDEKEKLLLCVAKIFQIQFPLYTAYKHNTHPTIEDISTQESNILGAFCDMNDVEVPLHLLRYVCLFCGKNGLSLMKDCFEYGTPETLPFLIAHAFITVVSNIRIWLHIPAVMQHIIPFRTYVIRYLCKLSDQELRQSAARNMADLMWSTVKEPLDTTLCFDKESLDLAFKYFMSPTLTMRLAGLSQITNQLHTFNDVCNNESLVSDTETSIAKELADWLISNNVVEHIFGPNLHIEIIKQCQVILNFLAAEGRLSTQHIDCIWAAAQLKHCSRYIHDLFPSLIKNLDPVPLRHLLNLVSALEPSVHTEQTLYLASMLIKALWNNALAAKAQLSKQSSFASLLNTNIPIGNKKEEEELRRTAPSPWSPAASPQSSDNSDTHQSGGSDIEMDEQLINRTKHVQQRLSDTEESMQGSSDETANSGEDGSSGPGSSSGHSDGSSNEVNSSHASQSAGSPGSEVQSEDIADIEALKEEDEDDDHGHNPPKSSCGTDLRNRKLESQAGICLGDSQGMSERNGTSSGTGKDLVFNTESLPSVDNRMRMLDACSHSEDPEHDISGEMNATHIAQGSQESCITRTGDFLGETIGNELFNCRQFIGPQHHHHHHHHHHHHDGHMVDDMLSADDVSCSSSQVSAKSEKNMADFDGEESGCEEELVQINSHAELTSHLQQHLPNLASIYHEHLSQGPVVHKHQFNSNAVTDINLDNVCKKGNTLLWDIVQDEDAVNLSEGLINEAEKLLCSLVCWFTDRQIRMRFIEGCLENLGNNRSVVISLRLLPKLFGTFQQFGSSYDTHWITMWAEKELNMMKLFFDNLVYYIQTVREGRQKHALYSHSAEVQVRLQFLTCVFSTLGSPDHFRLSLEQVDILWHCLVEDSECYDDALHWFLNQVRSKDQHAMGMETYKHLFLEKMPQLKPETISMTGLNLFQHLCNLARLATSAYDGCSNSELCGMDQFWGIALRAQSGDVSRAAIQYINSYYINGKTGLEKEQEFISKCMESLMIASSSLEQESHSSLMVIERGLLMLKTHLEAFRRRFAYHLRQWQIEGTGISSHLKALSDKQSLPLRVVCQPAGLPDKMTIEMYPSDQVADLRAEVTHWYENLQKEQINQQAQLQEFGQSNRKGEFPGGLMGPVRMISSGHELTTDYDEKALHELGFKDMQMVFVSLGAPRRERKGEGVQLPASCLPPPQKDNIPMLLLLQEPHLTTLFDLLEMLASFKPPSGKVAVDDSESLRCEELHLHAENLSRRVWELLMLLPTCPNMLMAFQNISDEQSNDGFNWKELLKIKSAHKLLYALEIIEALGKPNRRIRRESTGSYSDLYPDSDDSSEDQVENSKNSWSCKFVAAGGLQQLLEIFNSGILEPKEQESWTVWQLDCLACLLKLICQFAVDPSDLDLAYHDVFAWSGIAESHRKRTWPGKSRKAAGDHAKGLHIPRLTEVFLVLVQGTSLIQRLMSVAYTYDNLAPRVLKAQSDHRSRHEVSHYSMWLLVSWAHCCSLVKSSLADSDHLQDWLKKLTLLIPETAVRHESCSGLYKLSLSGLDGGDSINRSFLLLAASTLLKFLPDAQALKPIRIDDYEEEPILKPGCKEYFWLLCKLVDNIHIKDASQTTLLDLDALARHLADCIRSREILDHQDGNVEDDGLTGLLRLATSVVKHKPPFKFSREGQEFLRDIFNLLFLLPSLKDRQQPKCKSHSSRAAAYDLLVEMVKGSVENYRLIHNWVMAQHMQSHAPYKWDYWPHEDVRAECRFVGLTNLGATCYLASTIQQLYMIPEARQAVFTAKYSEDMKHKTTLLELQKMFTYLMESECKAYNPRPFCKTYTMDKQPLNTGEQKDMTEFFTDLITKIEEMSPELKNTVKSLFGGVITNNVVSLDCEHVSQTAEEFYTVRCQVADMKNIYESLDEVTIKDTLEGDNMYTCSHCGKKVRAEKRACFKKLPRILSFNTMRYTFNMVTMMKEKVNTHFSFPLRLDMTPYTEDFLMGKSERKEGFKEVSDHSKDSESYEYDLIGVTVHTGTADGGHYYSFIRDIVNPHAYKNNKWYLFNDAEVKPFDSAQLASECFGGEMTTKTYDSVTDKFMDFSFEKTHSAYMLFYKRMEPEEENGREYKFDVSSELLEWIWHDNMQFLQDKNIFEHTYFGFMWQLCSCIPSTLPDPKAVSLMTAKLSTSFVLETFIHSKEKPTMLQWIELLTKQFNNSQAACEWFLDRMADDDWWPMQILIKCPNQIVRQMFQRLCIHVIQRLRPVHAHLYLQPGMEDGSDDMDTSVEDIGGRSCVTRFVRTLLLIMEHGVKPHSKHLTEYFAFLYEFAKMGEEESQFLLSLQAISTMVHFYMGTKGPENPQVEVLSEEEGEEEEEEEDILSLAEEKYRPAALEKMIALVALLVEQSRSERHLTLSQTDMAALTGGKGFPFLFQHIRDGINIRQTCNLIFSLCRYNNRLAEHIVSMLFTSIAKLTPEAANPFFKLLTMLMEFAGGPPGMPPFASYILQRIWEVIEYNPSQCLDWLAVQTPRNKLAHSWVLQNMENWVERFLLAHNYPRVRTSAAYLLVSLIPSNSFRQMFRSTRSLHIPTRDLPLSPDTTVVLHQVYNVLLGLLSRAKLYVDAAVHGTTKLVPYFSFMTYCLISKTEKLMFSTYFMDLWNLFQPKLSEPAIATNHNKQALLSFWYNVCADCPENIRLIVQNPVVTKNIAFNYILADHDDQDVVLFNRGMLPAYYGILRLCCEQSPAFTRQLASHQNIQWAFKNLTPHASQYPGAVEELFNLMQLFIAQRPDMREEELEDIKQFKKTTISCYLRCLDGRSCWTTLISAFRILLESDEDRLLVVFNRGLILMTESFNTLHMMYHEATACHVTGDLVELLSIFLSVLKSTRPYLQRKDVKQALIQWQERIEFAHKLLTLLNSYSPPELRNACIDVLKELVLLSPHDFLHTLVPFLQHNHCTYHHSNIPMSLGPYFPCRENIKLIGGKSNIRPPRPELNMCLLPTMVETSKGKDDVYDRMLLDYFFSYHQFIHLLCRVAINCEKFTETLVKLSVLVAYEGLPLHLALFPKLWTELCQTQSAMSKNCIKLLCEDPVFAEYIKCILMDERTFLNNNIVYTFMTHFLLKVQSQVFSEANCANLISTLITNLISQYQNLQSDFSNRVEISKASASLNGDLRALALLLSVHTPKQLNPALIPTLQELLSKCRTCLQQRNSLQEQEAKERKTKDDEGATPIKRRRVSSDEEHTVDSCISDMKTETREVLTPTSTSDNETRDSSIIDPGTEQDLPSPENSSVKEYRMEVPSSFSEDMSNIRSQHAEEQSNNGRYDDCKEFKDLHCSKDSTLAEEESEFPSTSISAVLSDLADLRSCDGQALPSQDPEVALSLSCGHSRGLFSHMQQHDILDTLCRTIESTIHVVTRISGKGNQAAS
Outline: (§1)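 HEK293T lysate (495 µg per sample, in Tris/CHAPS/IGEPAL buffer with protease inhibitors) was treated in triplicate with fragment at 200 µM or with DMSO for 3 h. It was then treated with Biotin-Ahx-Ub-VS (0.5 µM final) for 1 h. Labelled DUBs were NeutrAvidin-enriched, digested with LysC and trypsin, and run by diaPASEF LC-MS/MS. Spectronaut label-free quantities were global-median-normalised. Values are average log2 ratios fragment/DMSO by unpaired t-test, using proteins with ≥2 unique peptides.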

USP36 = molecular target: T1, USP36 (UniProt Q9P275)
T1 sequence (whole entry): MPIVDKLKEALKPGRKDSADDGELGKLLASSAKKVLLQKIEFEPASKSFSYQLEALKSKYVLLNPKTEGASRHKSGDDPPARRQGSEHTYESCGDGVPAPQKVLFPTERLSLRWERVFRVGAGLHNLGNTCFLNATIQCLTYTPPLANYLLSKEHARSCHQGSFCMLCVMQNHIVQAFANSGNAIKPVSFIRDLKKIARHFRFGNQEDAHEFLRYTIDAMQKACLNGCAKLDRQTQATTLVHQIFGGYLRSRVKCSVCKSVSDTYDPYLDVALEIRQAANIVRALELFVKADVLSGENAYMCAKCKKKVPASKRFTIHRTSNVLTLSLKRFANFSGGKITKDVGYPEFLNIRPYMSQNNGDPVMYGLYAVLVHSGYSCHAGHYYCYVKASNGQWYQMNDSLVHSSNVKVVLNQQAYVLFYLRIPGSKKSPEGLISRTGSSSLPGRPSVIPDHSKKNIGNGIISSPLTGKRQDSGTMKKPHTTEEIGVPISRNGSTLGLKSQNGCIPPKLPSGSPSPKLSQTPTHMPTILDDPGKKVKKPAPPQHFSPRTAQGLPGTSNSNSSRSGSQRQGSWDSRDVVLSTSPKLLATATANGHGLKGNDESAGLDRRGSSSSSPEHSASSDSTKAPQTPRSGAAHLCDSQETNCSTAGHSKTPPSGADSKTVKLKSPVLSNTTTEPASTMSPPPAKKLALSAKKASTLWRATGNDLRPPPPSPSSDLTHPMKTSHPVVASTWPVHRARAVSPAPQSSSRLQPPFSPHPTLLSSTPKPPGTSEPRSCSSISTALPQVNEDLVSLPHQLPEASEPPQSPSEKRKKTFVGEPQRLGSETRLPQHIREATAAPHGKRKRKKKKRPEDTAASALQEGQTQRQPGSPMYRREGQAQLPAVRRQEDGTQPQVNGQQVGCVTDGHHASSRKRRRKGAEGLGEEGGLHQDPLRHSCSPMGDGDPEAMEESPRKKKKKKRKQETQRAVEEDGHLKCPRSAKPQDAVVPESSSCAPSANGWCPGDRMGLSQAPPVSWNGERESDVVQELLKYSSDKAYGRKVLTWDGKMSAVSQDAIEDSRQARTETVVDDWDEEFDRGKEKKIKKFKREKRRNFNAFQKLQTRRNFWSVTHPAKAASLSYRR
Outline: as §1

USP38 = molecular target: T2, USP38 (UniProt Q8NB14)
T2 sequence (whole entry): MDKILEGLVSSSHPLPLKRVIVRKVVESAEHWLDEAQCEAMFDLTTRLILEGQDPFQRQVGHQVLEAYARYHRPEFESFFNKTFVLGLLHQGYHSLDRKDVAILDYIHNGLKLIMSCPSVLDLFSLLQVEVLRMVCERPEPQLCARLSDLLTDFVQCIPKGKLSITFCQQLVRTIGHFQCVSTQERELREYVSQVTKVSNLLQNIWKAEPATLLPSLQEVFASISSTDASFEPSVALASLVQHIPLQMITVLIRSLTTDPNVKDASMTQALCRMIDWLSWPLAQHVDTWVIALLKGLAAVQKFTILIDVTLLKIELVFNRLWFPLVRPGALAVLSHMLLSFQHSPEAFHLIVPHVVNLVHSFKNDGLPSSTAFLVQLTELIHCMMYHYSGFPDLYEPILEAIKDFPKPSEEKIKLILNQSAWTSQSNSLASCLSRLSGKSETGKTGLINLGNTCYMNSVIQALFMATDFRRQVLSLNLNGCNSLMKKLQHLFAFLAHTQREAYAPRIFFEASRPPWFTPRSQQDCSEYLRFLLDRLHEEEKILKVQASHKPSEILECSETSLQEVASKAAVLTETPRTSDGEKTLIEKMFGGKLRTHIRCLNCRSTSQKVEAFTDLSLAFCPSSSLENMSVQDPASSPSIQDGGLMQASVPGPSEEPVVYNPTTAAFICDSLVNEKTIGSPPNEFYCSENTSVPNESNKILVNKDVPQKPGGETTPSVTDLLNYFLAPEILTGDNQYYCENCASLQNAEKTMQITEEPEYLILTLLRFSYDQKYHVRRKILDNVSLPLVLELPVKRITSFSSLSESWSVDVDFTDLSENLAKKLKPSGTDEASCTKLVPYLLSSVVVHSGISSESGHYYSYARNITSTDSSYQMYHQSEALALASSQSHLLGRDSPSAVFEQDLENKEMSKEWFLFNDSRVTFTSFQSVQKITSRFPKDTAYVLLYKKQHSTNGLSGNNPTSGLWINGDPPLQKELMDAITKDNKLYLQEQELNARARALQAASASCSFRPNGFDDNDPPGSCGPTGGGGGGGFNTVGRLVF
Outline: as §1

USP39 = molecular target: T3, USP39 (UniProt Q53GS9)
T3 sequence (whole entry): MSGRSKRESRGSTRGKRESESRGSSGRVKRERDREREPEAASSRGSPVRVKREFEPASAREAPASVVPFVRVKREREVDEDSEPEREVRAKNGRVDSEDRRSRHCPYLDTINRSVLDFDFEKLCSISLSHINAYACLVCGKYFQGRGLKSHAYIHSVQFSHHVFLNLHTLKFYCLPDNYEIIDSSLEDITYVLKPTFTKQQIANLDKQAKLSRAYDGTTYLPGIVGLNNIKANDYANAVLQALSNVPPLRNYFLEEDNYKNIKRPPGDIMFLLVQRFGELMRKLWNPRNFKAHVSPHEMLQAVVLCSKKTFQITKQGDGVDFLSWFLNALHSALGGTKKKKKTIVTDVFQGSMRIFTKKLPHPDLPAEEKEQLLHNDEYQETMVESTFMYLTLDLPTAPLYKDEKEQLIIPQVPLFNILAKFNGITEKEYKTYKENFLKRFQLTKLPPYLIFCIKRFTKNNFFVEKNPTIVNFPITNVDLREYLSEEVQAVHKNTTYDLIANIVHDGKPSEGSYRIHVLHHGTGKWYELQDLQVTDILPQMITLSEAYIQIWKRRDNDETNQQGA
Outline: as §1

USP4 = molecular target: T4, USP4 (UniProt Q13107)
T4 sequence (whole entry): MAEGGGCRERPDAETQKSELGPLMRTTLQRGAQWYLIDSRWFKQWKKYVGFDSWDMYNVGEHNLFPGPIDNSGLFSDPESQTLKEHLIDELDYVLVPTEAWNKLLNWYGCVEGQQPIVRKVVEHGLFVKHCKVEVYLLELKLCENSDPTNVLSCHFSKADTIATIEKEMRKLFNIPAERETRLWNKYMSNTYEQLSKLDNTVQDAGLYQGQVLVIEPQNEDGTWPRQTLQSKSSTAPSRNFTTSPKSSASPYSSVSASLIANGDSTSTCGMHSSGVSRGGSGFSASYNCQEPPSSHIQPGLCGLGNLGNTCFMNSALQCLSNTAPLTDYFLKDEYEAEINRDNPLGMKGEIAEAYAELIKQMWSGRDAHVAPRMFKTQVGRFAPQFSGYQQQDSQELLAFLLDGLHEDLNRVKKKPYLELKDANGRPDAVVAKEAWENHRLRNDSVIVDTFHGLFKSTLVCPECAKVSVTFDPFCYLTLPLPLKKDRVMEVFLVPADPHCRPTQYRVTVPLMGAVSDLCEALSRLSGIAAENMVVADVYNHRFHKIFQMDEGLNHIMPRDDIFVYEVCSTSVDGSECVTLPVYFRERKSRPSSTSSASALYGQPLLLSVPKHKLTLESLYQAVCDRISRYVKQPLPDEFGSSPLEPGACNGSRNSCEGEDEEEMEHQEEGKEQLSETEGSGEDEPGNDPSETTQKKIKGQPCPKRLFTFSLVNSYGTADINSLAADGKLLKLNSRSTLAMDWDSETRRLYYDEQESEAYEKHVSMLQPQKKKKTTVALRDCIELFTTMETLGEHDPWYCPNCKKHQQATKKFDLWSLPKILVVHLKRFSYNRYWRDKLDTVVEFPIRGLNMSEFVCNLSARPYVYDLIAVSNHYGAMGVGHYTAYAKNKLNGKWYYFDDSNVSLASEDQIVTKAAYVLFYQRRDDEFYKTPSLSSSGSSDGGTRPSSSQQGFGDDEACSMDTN
Outline: as §1

Measured: log2 ratio of Biotin-Ahx-Ub-VS probe labelling

O=C(CCl)NCC1(c2ccccc2)CC1
inactive: USP34 -0.227 | USP36 -0.0695 | USP38 0.127 | USP39 -0.168 | USP4 -0.0752
